Results filed as inconclusive are left out. A number with no mark means an inactive call. Active and inactive are the calls of the source. The call rests on the fitted dose curve; in most records, active means well fitted cell-killing curve with a large enough effect; inconclusive means small, poorly fitted or top-dose-only effect, or effect the other way; inactive means flat fitted curve, though single readings scatter.
Assay: Cell viability assay in S16 Pmp22-HiBiT cells - Confirmatory screen
Conditions: S16 Schwann Pmp22-HiBiT viability, CellTiter-Glo, 24 h; series mostly up to 27.9 µM; activity change, negative = viability loss: at the top concentration
Excerpt: Assay Provider: Jim Inglese Ph.D. National Center for Advancing Translational Science, National Institutes of Health, Rockville, MD CMT is a heterogeneous group of neurological disorders that affect approximately 1 in 2,500 people. In particular, the most common form of CMT, CMT1A is genetically linked to the duplication of the PMP22 gene which leads to Schwann cell overexpression, thus manifesting itself as a typical case of dose-sensitive diseases. To identify small molecule compounds that can mediate the expression of PMP22 we developed a phenotypic assay screening strategy by utilizing genome editing techniques to construct Schwann cell lines containing novel reporter technology to monitor the transcriptional or translational regulation of PMP22. For high sensitivity we use a bioluminescent reporter system embedded in the 3' UTR of the PMP22 gene (S16(c9) Pmp22-F2sN) to identify compounds that inhibit gene expression. […] We can further discriminate the effect of all transcriptionally active molecules on PMP22 translation or stability with an assay that incorporates a short NLuc peptide (HiBiT) at the C-terminus of expressed PMP22 (S16(f8) PMP22-HiBiT) allowing alpha complementation and luminescence detection of membrane-associated PMP22 protein. These assays were screened against the NCATS Sytravon Library Collection. Miniaturization of these assays to 1536-well plate format for quantitative high throughput screening (qHTS) yielded rich data sets immediately from the qHTS assay (S16(c9) Pmp22-F2sN), when compared with data from a cell viability assay (Cell TiterGlo) to identify compounds that decreased the output signals through cellular toxicity to streamline the selection process of actives for subsequent characterization using the HiBiT assay (S16(f8) PMP22-HiBiT).
Cell viability assay in S16 Pmp22-HiBiT cells PROTOCOL TABLE (format as described by Inglese J, Shamu CE and Guy RK. 2007) SEQUENCE No. (e.g., 1, 2, 3, etc.); PARAMETER (e.g., Cells, Incubation, Reagent, etc.); VALUE and DESCRIPTION. 1. Cells. Add 500-1,000 cells in 4 uL in growth media (DMEM High Glucose, No Phenol Red media + 10% heat-inactivated FBS + 1% Pen/Strep supplemented media) per well into Greiner 1536-well white/solid bottom high base, TC-treated plates. 2. Compounds. Library compounds and controls added at 23nL per well, transferred by Pin Tool. 3. Incubation. Incubate plates at 37C, 5% CO2, 95% RH for 24 h. 4. Reagent. Add 3uL CellTiter-Glo per well of Greiner 1536-well plates. 5. Incubation. Incubate plates at room temperature for 15 min., protect from light. 6. Detector. Luminescence measured using CCD-based camera (Viewlux). NOTES (numbers refer to Sequence numbers above; values are from representative experiments) 6. Luminescence Read: Clear filter; Exposure = 1 sec, Gain = High, Speed = Slow, Binning = 2X REFERENCES: 1. Inglese J, Shamu CE and Guy RK, Reporting data from high throughput screening of small molecule libraries, Nature Chemical Biology, 2007, 3(8): 438-441. doi.org/10.1038/nchembio0807-438 2. Yasgar A, Shinn P, Jadhav A, Auld DS, Michael S, Zheng W, Austin CP, Inglese J and Simeonov A, Compound Management for Quantitative High-Throughput Screening. J. Assoc. Lab. Auto., 2008, 13: 79-89. doi: 10.1016/j.jala.2007.12.004

SMILES | activity change, negative = viability loss | Potency
Cc1c(Cl)cccc1NC(=O)c1oc2ccc(S(=O)(=O)N3CCC4(CC3)OCCO4)cc2c1C | -15.4% | 
Cc1cc(C)c(NC(=O)Cn2c(=O)n(Cc3ccco3)c(=O)c3ccc(C(=O)NC4CCCC4)cc32)c(C)c1 | 0.029% | 
O=C(CCS(=O)(=O)c1nc(-c2cccs2)cc(C(F)(F)F)n1)Nc1ccc(OC(F)(F)F)cc1 | -29.1% | 
O=S(=O)(NCC(c1ccco1)S(=O)(=O)c1cccs1)c1ccc(Cl)cc1 (stereo not given) | -23.4% | 
COc1ccccc1Nc1c2c(nc3ccc(NC(=O)/C=C/c4cccc(OC)c4OC)cc13)CCCC2 |  | 5.13 µM (active)
COc1ccc(NC(=O)CCS(=O)(=O)c2nc(-c3cccs3)cc(C(F)(F)F)n2)cc1 | -4.25% | 
COc1ccc(-c2cc(C(F)(F)F)nc(S(C)(=O)=O)n2)cc1 |  | 18.2 µM (active)
CCCn1c(=N)c(C(=O)NC(C)c2ccccc2)cc2c(=O)n3ccccc3nc21 (stereo not given) | -1.4% | 
COc1ccccc1Nc1nn2c(=O)c3ccc(C(=O)Nc4ccc(F)cc4)cc3nc2s1 |  | 7.24 µM (active)
COc1ccc(Cl)cc1NC(=O)CCCS(=O)(=O)c1nc(-c2ccc(OC)c(OC)c2)cc(C(F)(F)F)n1 |  | 6.45 µM (active)
Cc1cccc(-n2c(=O)c3c(c4cc(C)ccc4n3C)n(CC(=O)NCCC3=CCCCC3)c2=O)c1 | -5.38% | 
O=C(Cn1c(-c2cccs2)cc2cc(F)ccc21)NCCCN1CCN(c2ccccc2F)CC1 | -14.6% | 
Cc1ccc(C)c(NC(=O)Cn2c(=O)n(Cc3ccc4c(c3)OCO4)c(=O)c3ccc(C(=O)NC4CCCCC4)cc32)c1 | -5.26% | 
COc1ccc(Br)c2c1-c1nc(NC(=O)c3cccc(C)c3)sc1C2 | -8.97% | 
O=C(Cn1c(-c2cccs2)cc2cc(F)ccc21)NCCCN1CCN(c2ccc(F)cc2)CC1 | -28% | 
CCC(C)NC(=O)C1CCN(C(=O)c2cc3sccc3n2Cc2ccc(Cl)cc2)CC1 (stereo not given) |  | 11.5 µM (active)
CCCCCS(=O)(=O)c1oc(-c2cccs2)nc1S(=O)(=O)c1ccc(C)cc1 |  | 18.2 µM (active)
Clc1cccc(-c2noc3ncnc(NC4CCCCC4)c23)c1 | 10.9% | 
Cc1ccc(S(=O)(=O)c2nnn3c2nc(NC2CCCCCC2)c2sccc23)cc1C | -25.6% | 
CCOCCCNC(=O)c1ccc(-n2c(-c3ccccc3)cc3c2CCC(C)C3)cc1 (stereo not given) | 3% | 

SMILES | activity change, negative = viability loss | Potency
CCC(Sc1nc2ccccc2c2nc(-c3ccccc3)nn12)C(=O)Nc1cccc(OC)c1 (stereo not given) | 6.68% | 
CCOc1ccc(C(=O)c2cnc3ccc(Cl)cc3c2S(=O)(=O)c2ccc(C)cc2)cc1 | 9.48% | 
CCOc1cc(CNc2ccc(O)cc2)cc(Br)c1OCc1ccccc1 | -2.33% | 
CCC(=O)C1=C(c2cccc([N+](=O)[O-])c2)N(C(=O)CC)n2c(nnc2C2CCCCC2)S1 | 6.08% | 
CCN(CC)CCNC(=O)c1cc(-c2ccc(Br)s2)nc2ccccc12 |  | 10.2 µM (active)
O=C(Cn1c(-c2cccs2)cc2ccccc21)NCCCN1CCN(c2ccc(F)cc2)CC1 | -19.8% | 
Cc1cccc(CS(=O)(=O)c2ncc(Cl)c(C(=O)Nc3nc4ccc(F)cc4s3)n2)c1 |  | 14.5 µM (active)
COc1ccccc1NC(=O)Cn1c(=O)n(-c2cccc(Cl)c2)c(=O)c2sc3ccccc3c21 |  | 12.9 µM (active)
COC(=O)c1c(-c2ccc(Cl)cc2)noc1N1CCN(c2cccc(C(F)(F)F)c2)CC1 |  | 10.2 µM (active)
CCCN1CCN(CCCNC(=O)Cn2c(-c3cccs3)cc3ccccc32)CC1 | -7.46% | 
Cc1ccc(CN2C(=O)C(O)(c3c(C)[nH]c4ccccc34)c3ccccc32)cc1 (stereo not given) | 27.9% | 
CCc1ccc(C(=O)c2cn(CC(=O)Nc3ccc4c(c3)OCO4)c3ccc(CC)cc3c2=O)cc1 |  | 14.5 µM (active)
Cc1ccc(OCC(=O)Nc2ccc3nc(SCC(=O)N4CCc5ccccc54)sc3c2)cc1 | -19.9% | 
CCOC(=O)c1c(NC(=O)c2nc(S(C)(=O)=O)ncc2Cl)sc(C(C)=O)c1C |  | 4.57 µM (active)
COc1ccc(NC(=O)Cn2c(=O)n(CCC(=O)NCc3ccccc3OC)c(=O)c3ccccc32)cc1Cl |  | 16.2 µM (active)
COc1ccc(NC(=O)c2oc3ccccc3c2NC(=O)Cc2ccc(F)cc2)c(OC)c1 | -17.8% | 
COc1cccc(-n2c(SCC(=O)c3ccc(Cl)cc3)nc3c([nH]c4ccccc43)c2=O)c1 |  | 10.2 µM (active)
CCC(=O)C1=C(c2cccc([N+](=O)[O-])c2)N(C(=O)CC)n2c(nnc2-c2ccccc2)S1 | 1.46% | 
COCCCNC(=O)c1ccc(-n2c(-c3ccccc3)cc3c2CCC(C)C3)cc1 (stereo not given) | 5.81% | 
COc1ccc(Br)cc1CC1C(=O)Nc2ccccc21 (stereo not given) | -2.78% | 
